Screening results as filed in PubChem BioAssay.
USP17 inh = blocks human USP17 ubiquitin-rhodamine cleavage; purified USP17, Ub-rhodamine cleavage fluorescence, 3 h; inhibition, % at 50 µM; 47,000 tested, 6.5% active
Target sequence (A8MUK1 whole entry, looked up): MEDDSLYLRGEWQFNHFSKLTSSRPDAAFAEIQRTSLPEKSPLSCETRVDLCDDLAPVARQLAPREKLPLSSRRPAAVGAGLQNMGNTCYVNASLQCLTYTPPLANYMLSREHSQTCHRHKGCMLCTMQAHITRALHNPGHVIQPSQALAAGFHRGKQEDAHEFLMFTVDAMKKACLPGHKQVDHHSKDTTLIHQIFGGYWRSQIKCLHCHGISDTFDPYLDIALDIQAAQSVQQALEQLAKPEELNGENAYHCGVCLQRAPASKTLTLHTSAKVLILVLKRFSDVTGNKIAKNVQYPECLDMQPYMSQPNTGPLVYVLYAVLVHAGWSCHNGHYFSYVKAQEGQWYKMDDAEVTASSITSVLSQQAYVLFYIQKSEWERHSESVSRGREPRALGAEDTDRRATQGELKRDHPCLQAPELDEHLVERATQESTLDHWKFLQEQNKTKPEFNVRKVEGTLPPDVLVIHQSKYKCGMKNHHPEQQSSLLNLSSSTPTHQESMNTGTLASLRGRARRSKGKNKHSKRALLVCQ
USP30 inh = inhibitors of human USP30 deubiquitinase; 47,000 tested, 5.3% active; AID 1645860; inhibition, % at 25 µM; Q70CQ3; purified USP30, Ub-rhodamine cleavage fluorescence
USP28 block = human USP28 deubiquitinase inhibition. 47,000 tested, 3% active. purified USP28, Ub-rhodamine cleavage fluorescence, 30 min. inhibition, % at 25 µM. AID 1645857
* marks the source's active call; other numbers are inactive results; . = no result given. Only some compounds are listed: those with a hit (about 11% of all), similar ones and a draw of the others. Rule as the data show it: active = inhibition above about 30%; inactive = the rest.

SMILES | USP17 inh | USP30 inh | USP28 block
CCCN(CC(=O)Nc1cc(Cl)ccc1Cl)C(=O)c1sccc1C | 8 | 7 | 19
CCC(CC)C(=O)N[C@@H]1CC[C@@H]2C[C@@H]1[C@@H](O)CO2 | -6 | -1 | -9
Cc1ccc2nc(C3CN(S(=O)(=O)c4ccc5c(c4)OCCO5)C3)[nH]c2c1 | -19 | -31 | -15
O=C(NCc1ccc(Cl)cc1)c1cccc(N2C(=O)CCS2(=O)=O)c1 | 9 | 14 | 21
O=C(CCc1c[nH]c2ccccc12)N1C[C@@H](O)[C@H](N2CCCC2)C1 | -5 | -4 | -12
CC(C)CN1CC2(CCN(C(=O)c3ccn[nH]3)CC2)COc2ccccc2S1(=O)=O | -10 | -9 | -8
O=C(OCC(=O)N1CCCc2ccccc21)c1ccc(O)cc1 | -7 | 2 | 2
CCC(Sc1nc2cc(OC)c(OC)cc2c2nc(C)nn12)C(=O)Nc1cccc(C)c1 (stereo unspecified) | -1 | 0 | -2
CC1CCN(CCCN2C(=O)C3C(C(=O)Nc4ccc(Cl)cc4)C4C=CC3(O4)C2C(=O)NC2CCCCC2)CC1 (stereo unspecified) | -18 | -35 | -13
CCCC[C@@H](O)/C=C(C)/C=C/C=C/C(=O)N1CCCC1=O | 17 | 20 | 8
CC(=O)N1C[C@H]2[C@@H](C1)c1ccccc1[C@@H]2NC(=O)c1ccc(C)nc1 | 3 | 10 | 3
COc1cccc(C(=O)NCCSc2ccc(Cl)cc2)c1 | 35* | 24 | 44*
O=C(Cc1ccc(F)cc1)N1CCN(C(=O)c2cc(-c3cccnc3)n[nH]2)CC1 | -9 | -9 | -4
Cn1c(=O)c2c(nc(CN3CCN(c4ccccc4F)CC3)n2Cc2ccccc2Cl)n(C)c1=O | 9 | 31* | 15
CC(OC(=O)c1ccc(N(C)C)cc1)C(=O)Nc1ccc2c(c1)OCCO2 (stereo unspecified) | 40* | 18 | 26
Cc1cccc(C)c1NC(=O)Cn1c(=O)n(CCCCC(=O)NCc2ccc3c(c2)OCO3)c(=O)c2ccccc21 | 33* | 67* | 32*
CCCc1nc2c(sc3nc4c(cc32)COC(C)(C)C4)c(=O)n1CC(=O)Nc1ccccc1C | 62* | 0 | 2
O=C(c1cc(C2CC2)[nH]n1)N1CCOC2(COCCN(CC3CC3)C2)C1 (stereo unspecified) | -7 | 11 | -1
CC(=O)c1cc(-c2ccc(F)cc2)n(CC(=O)Nc2cccc(C)c2C)c1C | 52* | 73* | 22
COC(=O)c1ccc(NC(=O)/C=C/c2ccc(F)cc2)cc1 | 86* | 90* | 96*
Cn1c(=O)c(C(=O)Nc2cccc(F)c2)c(O)c2ccccc21 | 10 | -286 | -5
O=C(Nc1cccc(-c2ccc(N3CCOCC3)nn2)c1)c1cccc(C(F)(F)F)c1 | 9 | 0 | -20
CS(=O)(=O)N1CCc2nc(-c3ccccn3)nc(N3CCOCC3)c2C1 | -22 | -8 | -4
Cc1nc2nc(CNc3ccccc3)nn2c(C)c1Cl | 13 | 21 | 47*
COc1ccc(C)cc1NC(=O)CN1CCC(Cc2ccccc2)CC1 | 21 | 18 | 2
SMILES | USP17 inh | USP30 inh | USP28 block
O=C1N[C@@H]2CN(C(=O)Nc3ccc(Cl)cc3)CC[C@H]2CO1 | 2 | 14 | 6
Cc1ccc(S(=O)(=O)CCc2nc(-c3ccc(N4CCC(C)CC4)cc3)no2)cc1 | . | 45* | 7
Cc1ccc(NC(=O)c2cccc(-n3cnnc3)n2)cc1 | 4 | . | .
COCCn1ccc2nc(C)c(C(=O)Nc3ccc(C)c(C)c3)cc2c1=O | -13 | -19 | -5
O=C(c1cscn1)N1CCC2(CN(CC(c3ccccc3)c3ccccc3)C2)C1 | -22 | -16 | -20
CC1Cc2cc(S(=O)(=O)Nc3ccc(F)c(Cl)c3)ccc2N1C(=O)C1CC1 (stereo unspecified) | 6 | 5 | 21
O=C(Nc1ccccc1)Nc1nc2c(s1)CN(Cc1ccccc1)C2=O | 0 | -1 | -5
O=c1c2[nH]c3ccccc3c2ncn1Cc1ccncc1 | 8 | 19 | 15
O=C1Cc2cc(S(=O)(=O)N3CCC([C@@H]4NC(=O)N[C@H]5OCCC[C@H]54)CC3)ccc2N1 | 3 | -72 | 2
CCCCC1(c2ccc(F)cc2)NC(=O)N(CC(=O)c2cc(C)[nH]c2C)C1=O (stereo unspecified) | -59 | -297 | -87
C1Cc2nc(C3CC3)nc(N3CCCC3)c2C1 | 4 | 11 | 20
Cc1ccc(NC(=O)C2C3C=CC4(O3)C2C(=O)N(CCCN2CCN(Cc3ccccc3)CC2)C4C(=O)NC2CCCCC2)cc1C (stereo unspecified) | -4 | -1 | 0
Cc1cn(C)c(C2CCCN(C(=O)c3ccc(N4CCCC4)cc3)C2)n1 (stereo unspecified) | -16 | -38 | -11
CCOc1ccc(CCC(=O)N2CCNC(=O)C2Cc2cccc(-c3cccnc3)c2)cc1 (stereo unspecified) | 1 | 0 | -4
Cc1ccc(-c2nc(-c3ccc(=O)[nH]c3)no2)cc1F | -6 | -54 | -30
COc1ccc(C2=NO[C@]3(C(=O)Nc4ccccc43)[C@H]2C(=O)c2ccccc2)c(OC)c1 | 5 | -6 | 3
Cc1ccc(CN2CCCn3nc(C(=O)NCc4ccc(F)cc4)cc3C2=O)cc1 | 38* | 56* | 13
O=C1N(c2ccccc2)C2CS(=O)(=O)CC2N1c1ccc(F)cc1 (stereo unspecified) | 7 | 8 | 3
Cc1cc2nc(-c3ccc(SCc4ccccn4)nc3)[nH]c2cc1C | 57* | 26 | 24
O=C(Oc1cccc(NC2=NS(=O)(=O)c3ccccc32)c1)c1ccc(S(=O)(=O)N2CCCCC2)cc1 | 52* | . | .
Cn1c(SCC(=O)c2ccc(F)cc2)nnc1-c1cc2ccccc2o1 | 73* | 88* | 12
CCCN1Cc2cccc(C(=O)NCCc3ccccc3)c2C1=O | 0 | 8 | 31*
O=C(Nc1ccccc1C(=O)N1CCCC1)c1ccc(CN2CCc3ccccc3C2)cc1 | 15 | 21 | 10
COc1ccc(Cl)cc1N(C)C(=O)c1noc2c1CCc1sccc1-2 | 21 | 34* | 23
C[C@]12C(=O)N(c3ccc(C(=O)NCc4ccc(F)cc4)cc3)C(=O)N1CCc1c2[nH]c2ccccc12 | 35* | 52* | 15
SMILES | USP17 inh | USP30 inh | USP28 block
Cc1ccc(F)cc1NC(=O)c1ccc2c(c1)nnn2CCN1CCOCC1 | -3 | -3 | -7
COc1ccccc1OCCNC(=O)c1cc(C2CC2)nc2c1cnn2C(C)C | 20 | 10 | 61*
O=C(Nc1nccn(-c2cccc(F)c2)c1=O)c1ccccn1 | 49* | 91* | 72*
CCCCCn1c(=O)[nH]c2cc(C(=O)NCCN3CCC(Cc4ccccc4)CC3)ccc2c1=O | 21 | 44* | 14
COc1ccccc1-c1nc(Cn2cnc3ccccc3c2=O)no1 | -11 | -22 | -4
COc1ccc(S(=O)(=O)N2CCCCC2)cc1NC(=O)c1ccc(OCC2CCCO2)cc1 (stereo unspecified) | 20 | 47* | 11
COC(=O)C1CCN(C(=O)CC[C@H]2CNC(=O)[C@@H]3[C@@H](CCN3Cc3cccc(Cl)c3)N2C)CC1 | -12 | 1 | -8
O=S(=O)(c1ccc(F)cc1)N1CCCn2c(nc3ccccc32)C1 | 1 | 18 | 4
CCOC(=O)C1=C(COc2ccc(C#N)cc2)NC(=O)NC1C (stereo unspecified) | -8 | -33 | -13
O=C(/C=C/c1ccc(OCc2ccccc2)cc1)N1CCN(C(c2ccccc2)c2ccccc2)CC1 | -14 | -27 | -18
COc1cccc(-n2c(SCC(=O)N3CCc4ccccc43)nnc2-c2cccnc2)c1 | 16 | 1 | 4
COc1ccc(CNC(=O)c2ccccc2N2C(=O)N3CCc4c([nH]c5ccc(OC)cc45)[C@@]3(C)C2=O)cc1 | 45* | 18 | 6
O=C1Nc2ccccc2C(=O)C1C(c1ccc(Cl)cc1)C1C(=O)Nc2ccccc2C1=O (stereo unspecified) | 88* | 41* | 40*
COc1cc(CCC(=O)N2CCCC(c3nn(C)c4nccnc34)C2)ccc1C (stereo unspecified) | -2 | -16 | 7
COc1cccc(Cc2nc(-c3cn(-c4cccc(F)c4)nn3)no2)c1 | 17 | 36* | 32*
